Results reported in PubChem BioAssay.
Activity calls are given as the source filed them.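 Rule for the calls, unless noted: active = NADPH fluorescence slope more negative than the mean of all samples by about 3 SD, 99.7% confidence; inactive = the rest.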

The compounds below were run against Voltage-gated potassium channel subunit beta-2 (Rattus norvegicus) (UniProt P62483) (assay: enhancers of rat Kvbeta2 NADPH turnover – biochemical, NADPH fluorescence, primary screen (AID 623;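 note: fluorescence intensity change per second fitted from 20 to 320 s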)). Conditions: Recombinant KvBeta, NADPH fluorescence decrease slope, 10 min; at 10 µM; stronger effect = lower value.
Sequence of Voltage-gated potassium channel subunit beta-2 (Rattus norvegicus) (P62483 whole entry, looked up): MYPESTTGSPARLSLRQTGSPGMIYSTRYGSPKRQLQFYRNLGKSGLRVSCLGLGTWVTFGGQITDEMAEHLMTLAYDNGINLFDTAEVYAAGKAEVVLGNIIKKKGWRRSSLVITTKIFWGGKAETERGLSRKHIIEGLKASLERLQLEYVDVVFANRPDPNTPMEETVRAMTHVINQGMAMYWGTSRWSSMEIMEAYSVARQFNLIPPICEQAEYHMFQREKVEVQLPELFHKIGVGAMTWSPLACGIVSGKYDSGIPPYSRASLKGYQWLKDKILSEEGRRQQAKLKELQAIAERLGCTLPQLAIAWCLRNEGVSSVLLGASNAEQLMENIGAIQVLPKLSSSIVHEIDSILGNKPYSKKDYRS

NADPH fluorescence slope, inactive:
Cc1ccc(NC(=O)c2cc(N3CCOCC3)nc3ccccc23)cc1 -2.7e-05
COc1ccc(N(CC(=O)Nc2cc(C)ccc2C)S(=O)(=O)c2c(C)nn(C)c2C)cc1 -2.9e-05
Cc1nnc(NC(=O)CSc2cn(CCNC(=O)c3ccccc3)c3ccccc23)s1 5.8e-06
CC1(C)CC(=O)C(C(=O)CCCCC(=O)C2C(=O)CC(C)(C)CC2=O)C(=O)C1 1.6e-05
O=C(CN(c1ccc(F)cc1)S(=O)(=O)c1ccc2c(c1)OCCO2)Nc1ccc2c(c1)OCO2 -3.3e-05
CCOC(=O)N1CCN(C(=O)CSc2nnc(-c3cccc(Cl)c3)o2)CC1 -0.000158
O=c1oc2c3c4c(cc2s1)CCCN4CCC3 -6e-05
CCOC(=O)N1CCN(C(=O)CSc2cc(C)nc3c(-c4ccccc4OC)c(C)nn23)CC1 1.2e-05
Cc1ccc(-c2noc(-c3ccccc3C(=O)NCC3CCCO3)n2)cc1 (centres undefined) 5.9e-05
CCS(=O)(=O)N1CCCC(C(=O)NCc2cccc(OC)c2)C1 (centres undefined) -1.9e-05
CC1=C(C(=O)OC2CCCCCC2)C(c2ccc(C)o2)C2=C(CCCC2=O)N1 (centres undefined) -2e-05
CC(=O)N1CCN(C(=O)COc2ccc(Br)cc2)CC1 -5.6e-05
Cc1ccc(NC(=O)CSc2nnc(-c3ccccn3)n2C)cc1 -2.7e-05
Nn1c(SCC(=O)NC2CCCCC2)nnc1C1CC1 4.6e-05
COc1ccc(-c2nc3n(n2)C(=O)CC(c2ccco2)S3)cc1 (centres undefined) -5.1e-05
O=C(NC1CCCc2ccccc21)c1ccc(CNc2c(N3CCOCC3)c(=O)c2=O)cc1 (centres undefined) -2.5e-06
Nc1nc(-n2cnnc2)nn1-c1ccccc1 -3e-05
Cc1cccc(-n2ncc3c(NCc4cccnc4)ncnc32)c1 -3.3e-05
CCCn1c(O)c(CN2CCCC(C)C2)c(C)c(C#N)c1=O (centres undefined) -2.9e-05
C=CCn1c(SCn2nnc3ccccc3c2=O)nnc1-c1ccc(Br)cc1 -5.6e-05
Cc1cc(NS(=O)(=O)Cc2ccccc2)cc(C)c1OCC(=O)N1CCOCC1 -4.7e-05
COC(=O)c1c(-n2cnnn2)sc(C)c1C -4.5e-05
O=S(=O)(NC1CCCC1)c1ccccc1Cl -3.7e-05
CCOC(=O)c1[nH]c2ccccc2c1NC(=O)C(CC)CC -3.3e-05
Cc1cccn2c(=O)c(/C=C(\C#N)S(=O)(=O)c3ccccc3)c(N3CCN(C)CC3)nc12 -6e-05
O=C(C1CCN(C2CC(=O)N(c3ccc(F)cc3)C2=O)CC1)N1CCOCC1 (centres undefined) -2.5e-05
Cc1cc(C(=O)Nc2cccnc2)no1 -5.2e-05
Cc1occc1C(=O)Nc1nnc(C2CCCCC2)s1 -1.5e-05
O=C(CSc1nc2ccccc2s1)Nn1cnnc1 -7.8e-05
Cc1cccc(CCNC(=O)CCc2nc(-c3ccccc3F)no2)c1 -2.4e-05
CCOC(=O)N1CCC(NC(=O)Cn2ncc3c4ccccc4n(C)c3c2=O)CC1 -2.3e-05
CCCn1c(-c2ccc(F)cc2)cnc1SCC(=O)O -3.6e-05
CC1CCN(C(=O)CSc2nnc(-c3ccc(S(=O)(=O)N4CCOCC4)cc3)n2C)CC1 -4.4e-05
Cc1cc(=O)n2nc(N3CCCC(C(=O)N4CCc5ccccc54)C3)sc2n1 (centres undefined) -6.9e-05
CCOC(=O)c1ccc(NC(=O)CSc2n[nH]c(-c3ccncc3)n2)cc1 -3.8e-05
CCOC(=O)N1CCC(c2cc(=O)n3[nH]cc(C(=O)OC)c3n2)CC1 -1.8e-05
COc1ccc(C(=O)CSc2nnc(C3CCCCC3)n2N)c(OC)c1 -2e-05
Cc1ccc(C)c(NC(=O)c2ccc3c(c2)N(Cc2ccc(F)cc2)C(=O)CS3=O)c1 (centres undefined) -2.3e-05
CCc1[nH]c(=O)c(C#N)c2c1CCCC2 -0.000126
COc1cc(C2CC(=O)NC3=C2C(=O)CC(C)(C)C3)ccc1O (centres undefined) -4.2e-05

What follows are compounds tested against Alpha-2C adrenergic receptor (Homo sapiens) (UniProt P18825) (assay: compounds altering alpha2C-coupled GIRK flux – cell-based, HEK293 alpha2C/GIRK1/2, thallium flux, primary screen (AID 624;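 active = fluorescence slope after compound addition differing from the mean of all screened samples at 99.7% confidence, in either direction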;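 note: slope of fluorescence ratio to pre-addition baseline per second over 15 to 24 s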)). Conditions: thallium flux BTC fluorescence, at 10 µM, actives lie on both sides.
Sequence of Alpha-2C adrenergic receptor (Homo sapiens) (P18825 whole entry, looked up): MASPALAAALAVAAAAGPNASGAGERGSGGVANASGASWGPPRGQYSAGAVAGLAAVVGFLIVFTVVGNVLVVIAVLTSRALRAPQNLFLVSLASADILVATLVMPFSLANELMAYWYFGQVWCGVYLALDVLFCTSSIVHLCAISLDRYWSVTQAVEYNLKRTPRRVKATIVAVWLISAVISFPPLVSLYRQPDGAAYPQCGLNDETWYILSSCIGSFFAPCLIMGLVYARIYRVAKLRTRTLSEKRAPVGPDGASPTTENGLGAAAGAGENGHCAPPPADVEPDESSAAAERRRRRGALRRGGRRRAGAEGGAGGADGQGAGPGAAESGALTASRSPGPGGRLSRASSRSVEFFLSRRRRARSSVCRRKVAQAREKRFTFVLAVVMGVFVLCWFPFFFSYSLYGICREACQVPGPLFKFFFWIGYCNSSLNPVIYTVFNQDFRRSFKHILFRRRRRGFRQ

slope, inactive:
COc1ccc(N(CC(=O)Nc2cc(C)ccc2C)S(=O)(=O)c2c(C)nn(C)c2C)cc1 0.0057
Cc1nnc(NC(=O)CSc2cn(CCNC(=O)c3ccccc3)c3ccccc23)s1 0.00437
CC1(C)CC(=O)C(C(=O)CCCCC(=O)C2C(=O)CC(C)(C)CC2=O)C(=O)C1 0.00351
O=C(CN(c1ccc(F)cc1)S(=O)(=O)c1ccc2c(c1)OCCO2)Nc1ccc2c(c1)OCO2 0.00328
CCOC(=O)N1CCN(C(=O)CSc2nnc(-c3cccc(Cl)c3)o2)CC1 0.00621
O=c1oc2c3c4c(cc2s1)CCCN4CCC3 0.00368
CCOC(=O)N1CCN(C(=O)CSc2cc(C)nc3c(-c4ccccc4OC)c(C)nn23)CC1 0.00377
Cc1ccc(-c2noc(-c3ccccc3C(=O)NCC3CCCO3)n2)cc1 (centres undefined) 0.00648
CCS(=O)(=O)N1CCCC(C(=O)NCc2cccc(OC)c2)C1 (centres undefined) 0.00403
CC1=C(C(=O)OC2CCCCCC2)C(c2ccc(C)o2)C2=C(CCCC2=O)N1 (centres undefined) 0.00508
CC(=O)N1CCN(C(=O)COc2ccc(Br)cc2)CC1 0.00597
Cc1ccc(NC(=O)CSc2nnc(-c3ccccn3)n2C)cc1 0.00462
Nn1c(SCC(=O)NC2CCCCC2)nnc1C1CC1 0.00622
O=C(NC1CCCc2ccccc21)c1ccc(CNc2c(N3CCOCC3)c(=O)c2=O)cc1 (centres undefined) 0.00556
Nc1nc(-n2cnnc2)nn1-c1ccccc1 0.0053
Cc1cccc(-n2ncc3c(NCc4cccnc4)ncnc32)c1 0.00696
CCCn1c(O)c(CN2CCCC(C)C2)c(C)c(C#N)c1=O (centres undefined) 0.00503
C=CCn1c(SCn2nnc3ccccc3c2=O)nnc1-c1ccc(Br)cc1 0.00508
Cc1cc(NS(=O)(=O)Cc2ccccc2)cc(C)c1OCC(=O)N1CCOCC1 0.00653
O=S(=O)(NC1CCCC1)c1ccccc1Cl 0.00495
CCOC(=O)c1[nH]c2ccccc2c1NC(=O)C(CC)CC 0.00668
O=C(C1CCN(C2CC(=O)N(c3ccc(F)cc3)C2=O)CC1)N1CCOCC1 (centres undefined) 0.00647
Cc1cc(C(=O)Nc2cccnc2)no1 0.0058
Cc1occc1C(=O)Nc1nnc(C2CCCCC2)s1 0.00511
Cc1cccc(CCNC(=O)CCc2nc(-c3ccccc3F)no2)c1 0.00305
CCOC(=O)N1CCC(NC(=O)Cn2ncc3c4ccccc4n(C)c3c2=O)CC1 0.00602
CCCn1c(-c2ccc(F)cc2)cnc1SCC(=O)O 0.00449
CC1CCN(C(=O)CSc2nnc(-c3ccc(S(=O)(=O)N4CCOCC4)cc3)n2C)CC1 0.00393
Cc1cc(=O)n2nc(N3CCCC(C(=O)N4CCc5ccccc54)C3)sc2n1 (centres undefined) 0.00401
CCOC(=O)c1ccc(NC(=O)CSc2n[nH]c(-c3ccncc3)n2)cc1 0.00612
CCOC(=O)N1CCC(c2cc(=O)n3[nH]cc(C(=O)OC)c3n2)CC1 0.00674
COc1ccc(C(=O)CSc2nnc(C3CCCCC3)n2N)c(OC)c1 0.00551
Cc1ccc(C)c(NC(=O)c2ccc3c(c2)N(Cc2ccc(F)cc2)C(=O)CS3=O)c1 (centres undefined) 0.00733
COc1cc(C2CC(=O)NC3=C2C(=O)CC(C)(C)C3)ccc1O (centres undefined) 0.00203
